# Assay results from PubChem BioAssay AID463205 (Broad Institute, 2010).
# The whole screen tested about 2,400 compounds, of which about 20 (0.8%) were called active. This is one part of a sample in which actives are shown more often than they occur. Values without a mark were called inactive.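 The calls were made as follows: active = AC50 no more than ten times the highest tested concentration, or full inhibition at every dose giving a flat fit (cut at about 30 µM in these data); inconclusive = flat fit with activity between 30% and 70%, or poor-quality invalid fit; inactive = AC50 more than ten times the top tested dose.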
# Assay: luciferase-based ADP detection interference – biochemical, luminescence, cell-free, homogeneous, artefact control for GSK-3a inhibitor project, dose response (AID 463205);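 also: kinase-free counter-screen against the ADP-Glo detection reagents only; potency is for inhibitors that reduce the luminescence signal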
# Conditions: Cell-free ADP-Glo detection reagents, 5 uM ADP
row,Compound,AC50
1,O=C(c1ccc2c3n(nc2c1)-c1ccccc1CO3)N1CCOCC1,22.5 µM (active)
2,CC(C)(C)c1ccc(/C=C2\Oc3cc(O)ccc3C2=O)cc1,> 30 µM
3,O=C1c2cnc3nc(SCc4ccccc4)nn3c2CC2c3ccccc3CCN12 (stereo not drawn),> 30 µM
4,CCOC(=O)/C(C#N)=C/c1cn(CCC(=O)O)nc1-c1cccc(Br)c1,> 30 µM
5,COc1ccc(Nc2sc(C(=O)c3ccc(Cl)cc3)c(N)c2C(=O)Nc2ccccc2OC)cc1,> 30 µM
6,COc1ccc(OC)c(/C=C2\Oc3cc(OCC(=O)N4CCC[C@H]4C(=O)O)ccc3C2=O)c1,> 30 µM
7,COC1(OC)N=C(N)C2(C#N)C(c3ccc4c(c3)OCO4)C12C#N (stereo not drawn),> 30 µM
8,Cc1cccc(NC(=O)CSCc2nc3c(nnn3Cc3ccc(F)cc3)c(=O)[nH]2)c1C,> 30 µM
9,Nc1nonc1-n1nnc(C(=O)N/N=C/c2ccncc2)c1CSc1ccc(Cl)cc1,> 30 µM
10,Cc1occc1C(=O)N/N=C/c1ccc(N(C)C)cc1,28.1 µM (active)
11,COc1cccc(NC(=O)[C@@H]2CCCN2S(=O)(=O)c2cccc3cccnc23)c1,> 30 µM
12,N#Cc1sc2nc3c(c(-c4ccco4)c2c1N)CCCC3,> 30 µM
13,Cc1sc2ncnc(NCCCN3CCCC3=O)c2c1C,> 30 µM
14,COc1cc(/C=N/NC(=O)c2ccoc2C)ccc1O,> 30 µM
15,O=C(CCN1CCOCC1)Nc1cccc(Br)c1,> 30 µM
16,CN(C)c1ccc(/C=N/NC(=O)c2ccccc2Cl)cc1,> 30 µM
17,Cc1nc2ccccc2n2c(-c3ccccc3)c3c(=O)n(C)c(=O)n(C)c3c12,> 30 µM
18,COCCNC(=O)c1ccc(Cn2c(=S)[nH]c3cc4c(cc3c2=O)OCO4)cc1,> 30 µM
19,COc1cc(Br)c(C2C(C#N)=C(N)Oc3n[nH]c(-c4cccnc4)c32)cc1OC (stereo not drawn),> 30 µM
20,CC(=O)c1cccc(NC(=S)NC(=O)CC(C)C)c1,> 30 µM
21,C=CCNc1nc(N)c(C(=O)Nc2cc(C)on2)s1,> 30 µM

row,Compound,AC50
1,CCc1c(C)c(C#N)c2nc3ccccc3n2c1NCC1CCCO1 (stereo not drawn),> 30 µM
2,C(=N\Nc1ncnc2sc3c(c12)CCC3)/c1ccncc1,> 30 µM
3,Cc1cc(NC(=O)COC(=O)c2cc(S(=O)(=O)N3CCOCC3)ccc2N2CCCCC2)no1,> 30 µM
4,COc1ccc(C(=O)O/N=C(\N)c2ccccn2)c(OC)c1,> 30 µM
5,N#Cc1c2c(c(NCc3ccco3)n3c1nc1ccccc13)CCC2,> 30 µM
6,Cc1cccc(/C(N)=N/OC(=O)c2ccc3c(c2)OCO3)c1,27.3 µM (active)
7,Nc1nccnc1C(=O)N/N=C/c1ccco1,> 30 µM
8,CC(=NCCCn1ccnc1)c1c(O)n(Cc2ccccc2)c(=O)[nH]c1=O,> 30 µM
9,COc1cccc(C(=O)O/N=C(\N)c2ccccn2)c1,18.9 µM (active)
10,CC(OC(=O)Cc1c[nH]c2ccccc12)C(=O)c1ccccc1 (stereo not drawn),> 30 µM
11,O=C(Nc1ccccc1C(=O)N1CCOCC1)c1cccnc1,> 30 µM
12,Oc1ccc(-c2csc(Nc3ccccn3)n2)c(O)c1,> 30 µM
13,OCc1cn(-c2ccccc2)nn1,> 30 µM
14,O=C(NC1(C(F)(F)F)NC(=O)N(Cc2cccnc2)C1=O)c1ccncc1 (stereo not drawn),> 30 µM
15,CN(C)C(=O)c1ccc(NC(=O)c2cc(-n3cnnc3)ccc2Cl)cc1,> 30 µM
16,CCOC(=O)c1cnc2c(C)cc(Cl)cc2c1N1CCN(C)CC1,> 30 µM
17,NS(=O)(=O)c1ccc(Nc2nc(-c3ccccc3)cs2)cc1,> 30 µM
18,N#Cc1c(NC(=O)CSc2n[nH]c(N)n2)oc(-c2ccccc2)c1-c1ccccc1,> 30 µM
19,COc1ccccc1/C=N/NC(=O)c1nnn(-c2nonc2N)c1-c1cccs1,> 30 µM
20,CC(=O)Nc1sc2c(c1C(N)=O)CCCC2,> 30 µM
21,O=C(CNC(=O)c1ccccc1)N/N=C/C=C/c1ccccc1,> 30 µM

row,Compound,AC50
1,COc1ccc(NC(=O)Nc2ccc(F)cc2F)c(C)c1,> 30 µM
2,CCc1cc(C(=O)c2ccc(OC)cc2)c(NC(=O)COCC(=O)O)s1,> 30 µM
3,CCNc1cc(N2CCCC2)ccc1[N+](=O)[O-],> 30 µM
4,O=C(c1ccco1)N(Cc1cccc([N+](=O)[O-])c1)c1ccc(Br)cc1,> 30 µM
5,NCCNc1ccc([N+](=O)[O-])c(NC2CC2)c1,> 30 µM
6,COc1ccc(NC(=O)CN(C)C2CCCCC2)c([N+](=O)[O-])c1,> 30 µM
7,CCCOc1ccc(-c2nnc(N)s2)cc1,> 30 µM
8,O=C(O)CCSc1nnc(-c2ccncc2)n1-c1ccccc1,> 30 µM
9,COc1cc(OC)cc(C(=O)O/N=C(\N)c2ccccn2)c1,> 30 µM
10,COc1ccc(-c2cn3cccnc3n2)cc1NC(=O)C(C)C,> 30 µM
11,CNc1ccc(/C=C/C(=O)c2ccc3c(c2)OCCO3)cc1[N+](=O)[O-],> 30 µM
12,CCCc1[nH]nc2c1C(c1ccc(O)c(OC)c1)C(C#N)=C(N)O2 (stereo not drawn),> 30 µM
13,CCOC(=O)c1nnn(-c2ccc(OC)cc2)c1N,> 30 µM
14,Cc1nc2cc(-c3ccccc3)ccc2o1,> 30 µM
15,Cc1ccc(NC(=O)CSc2nnc(-c3ccncc3)o2)cc1,> 30 µM
16,CCC/C(=N/NC(=O)c1nnn(-c2nonc2N)c1CN1CCCCC1)c1ccccc1,> 30 µM
17,CN(C)Cc1c(C(=O)N/N=C/C2CC=CCC2)nnn1-c1nonc1N (stereo not drawn),> 30 µM
18,CN(C)c1ccc(Nc2nc(N)c3ccccc3n2)cc1,22.8 µM (active)
19,CCc1c(C)c(C#N)c2nc3ccccc3n2c1NC,> 30 µM
20,CCOC(=O)N1CCc2c(sc3[nH]c(=S)[nH]c(=S)c23)C1,> 30 µM
21,Fc1ccc(Nc2ncnc3ccccc23)cc1,> 30 µM
